# About 79,000 compounds went through this panel and 15% of them were active in at least one assay; those are over-represented in the sample as a whole. A number with no mark means an inactive call. Active and inactive are the calls of the source. No stated cut-off is given here; in the data, active means growth inhibition above about 70%; inactive means the rest.
# Assays:
# [1] = NCI Yeast Anticancer Drug Screen. Data for the rad50 strain (AID 155);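 further: 0% = growth of vehicle-only cultures of the same strain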; conditions: S. cerevisiae rad50 strain growth inhibition, stronger effect = higher value
# Summary of the method: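 Genetically altered yeast (DNA repair pathway); compound treatment; growth inhibition vs vehicle ctrl.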
# [2] = NCI Yeast Anticancer Drug Screen. Data for the mec2-1 strain (AID 157); conditions: S. cerevisiae mec2-1 strain, stronger effect = higher value
# Summary of the method: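 Mutant yeast (mec2-1) grown with compound; growth inhibition relative to vehicle control reported.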
# [3] = NCI Yeast Anticancer Drug Screen. Data for the sgs1 mgt1 strain (AID 161);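 further: 0% = growth of cultures given vehicle only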; conditions: S. cerevisiae sgs1 mgt1 strain, stronger effect = higher value
# Summary of the method: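 Growth of a repair-deficient yeast mutant was monitored after compound treatment and expressed as inhibition relative to vehicle-treated cultures.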
# [4] = NCI Yeast Anticancer Drug Screen. Data for the cln2 rad14 strain (AID 165);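 further: 0% = growth equal to vehicle treated cultures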; conditions: S. cerevisiae cln2 rad14 strain, stronger effect = higher value
# Summary of the method: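 Readout is yeast growth inhibition versus vehicle-treated controls, using a strain with cln2 and rad14 alterations exposed to compound.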
# [5] = NCI Yeast Anticancer Drug Screen. Data for the bub3 strain (AID 167); conditions: S. cerevisiae bub3 mutant strain, stronger effect = higher value
# Summary of the method: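 Yeast carrying a defined mutation is treated with each compound, and growth is compared with that of vehicle-exposed cells to give inhibition.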
# [6] = NCI Yeast Anticancer Drug Screen. Data for the mlh1 rad18 strain (AID 175); conditions: S. cerevisiae mlh1 rad18 strain growth inhibition, stronger effect = higher value
# Summary of the method: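 Genetically defined yeast (DNA repair-deficient) exposed to compounds; growth inhibition determined relative to vehicle.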
# [7] = at 5.0 µM (retest, dose inferred, filed as 0.5)
# [8] = at 50.0 µM (retest, dose inferred, filed as 5.0)
SMILES,"growth inhibition [1, 7]","growth inhibition [1, 8]",growth inhibition ([1]; at 50.0 µM),"growth inhibition [2, 7]","growth inhibition [2, 8]",growth inhibition ([2]; at 50.0 µM),"growth inhibition [3, 7]","growth inhibition [3, 8]",growth inhibition ([3]; at 50.0 µM),"growth inhibition [4, 7]","growth inhibition [4, 8]",growth inhibition ([4]; at 50.0 µM),"growth inhibition [5, 7]","growth inhibition [5, 8]",growth inhibition ([5]; at 50.0 µM),"growth inhibition [6, 7]","growth inhibition [6, 8]",growth inhibition ([6]; at 50.0 µM)
COc1cc(C=Nc2ccc(-c3csc(COc4ccccc4)n3)cc2)ccc1N(CCCl)CCCl,12%,88% (active),89.7% (active),11%,92% (active),88.1% (active),8%,93% (active),86.2% (active),2%,85% (active),84.2% (active),17%,88% (active),86% (active),77% (active),92% (active),90.6% (active)
O=C(OCc1ccccc1)C(C(Cl)c1ccccc1)N(Cc1ccccc1)Cc1ccccc1 (configuration not stated),-2%,53%,90.8% (active),3%,65%,81.2% (active),-1%,50%,85.5% (active),1%,53%,89.8% (active),-1%,49%,67.7%,-1%,56%,86.5% (active)
COc1c(NC(=O)CC(C)=O)[c]([Hg][O]C(C)=O)c(OC)c(Cl)[c]1[Hg][O]C(C)=O,29%,95% (active),91.8% (active),32%,96% (active),93.8% (active),81% (active),97% (active),93.5% (active),29%,96% (active),88.8% (active),62%,97% (active),93.3% (active),38%,95% (active),87.8% (active)
CCCCCCC[CH2][Sn]([F])([F])[CH2]CCCCCCC,3%,-7%,41%,12%,4%,46.5%,-1%,-2%,7.45%,-1%,-5%,19.9%,4%,-1%,-5.1%,4%,-15%,40.2%
Cc1ccccc1C(=O)CN,-3%,-2%,16.4%,0%,-3%,-6%,-1%,0%,-4.2%,-5%,-3%,81.3% (active),-2%,-9%,-13.1%,-1%,-3%,12.9%
O=C(O)/C=C\c1c[nH]c2ccccc12,10%,97% (active),75.8% (active),-2%,89% (active),38.3%,2%,87% (active),60.2%,-6%,89% (active),1.45%,-2%,95% (active),50.8%,-17%,97% (active),42.4%
C[C@]12CC/C(=N\NC(=O)c3ccncc3)C[C@@H]1CC[C@@H]1[C@@H]2CC[C@]2(C)[C@@H](O)CC[C@@H]12,0%,52%,68.9%,5%,54%,29.1%,13%,65%,77.3% (active),6%,8%,66.8%,2%,37%,35%,10%,46%,59.1%
COc1cc(C[C@H]2c3cc(OC)c(OC)c(O)c3CCN2C)c(Oc2cc3c(cc2OC)-c2c(OC)c(OC)c(OC)c4c2C(C3)N(C)CC4)cc1OC (some centres not stated) (tested in a mixture with another compound),-2%,40%,64.7%,-1%,52%,33.5%,-6%,36%,47.8%,-7%,44%,44.8%,3%,39%,61.5%,-5%,96% (active),80% (active)
FC(F)(F)c1nnn[n-]1.[Au+].c1ccc([PH+](c2ccccc2)c2ccccc2)cc1,99% (active),97% (active),97.6% (active),100% (active),97% (active),97.2% (active),99% (active),98% (active),95.6% (active),99% (active),96% (active),94.5% (active),98% (active),97% (active),96.3% (active),99% (active),97% (active),94.7% (active)

# — PubChem BioAssay (NCI)
